Data as given in the supplement of paper PMC7380943.
Where a name gives a salt, the structure may show the parent alone.

Each compound was assayed on CLZ3 (HCA2 human fibroblast dual HR-NHEJ reporter) (assay: NHEJ repair efficiency (GFP+ cells) relative to control (log10 fold); higher = more non-homologous end joining). Conditions: 5 µM; doxycycline 0.5 ug/mL.
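Further: compound given one day ahead of doxycycline, which switches on I-SceI endonuclease to cut the chromosomally integrated reporter and create DSBs.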

O=c1ccc2cc3ccoc3c(O)c2o1 [Xanthotoxol] and O=C1C=CC(=O)c2c(O)cccc21 [Juglone] are within 0.2 log units of each other in “NHEJ repair efficiency (log10)” value: 0.0631 for the first, 0.0328 for the second.

COc1cc(C2OCC3C(c4cc(OC)c(O[C@@H]5O[C@H](CO)[C@@H](O)[C@H](O)[C@H]5O)c(OC)c4)OCC23)cc(OC)c1O[C@H]1O[C@@H](CO)[C@H](O)[C@@H](O)[C@@H]1O (stereo not given in full) [Eleutheroside E] and CC(C)=CCC[C@@](C)(O)[C@H]1CC[C@]2(C)[C@@H]1[C@H](O)C[C@@H]1[C@@]3(C)CC[C@H](O[C@@H]4O[C@H](CO)[C@@H](O)[C@H](O)[C@H]4O)C(C)(C)[C@@H]3CC[C@]12C [R-Ginsenoside Rh2] are within 0.2 log units of each other in “NHEJ repair efficiency (log10)” value: 0.119 for the first, -0.0662 for the second.

C=C[C@H]1CN2CC[C@]3(C(=O)Nc4ccccc43)[C@@H]2C[C@@H]1/C(=C\OC)C(=O)OC [Corynoxeine] and CC[C@H]1CN2CC[C@@]3(C(=O)Nc4ccccc43)[C@@H]2C[C@@H]1/C(=C\OC)C(=O)OC [Isorhynchophylline] are within 0.2 log units of each other in “NHEJ repair efficiency (log10)” value: -0.123 for the first, -0.108 for the second.

Oc1cc(O)cc(/C=C/c2ccc(O)cc2O)c1 [Oxy-Resveratrol] and COc1c(C)c(O)cc2[o+]c(-c3ccccc3)ccc12.[O-][Cl+3]([O-])([O-])[O-] [Dracorhodin perochlorate] are within 0.2 log units of each other in “NHEJ repair efficiency (log10)” value: 0.00144 for the first, 0.134 for the second.

O=C1CCC[C@@H]2[C@H]3CCCN4CCC[C@@H](CN12)[C@@H]34 [Matrine] and C[C@H]1CCC2N(C1)C[C@H]1C3CC4[C@@H](CC(=O)C5C[C@@H](O)CC[C@@]54C)C3CCC1[C@]2(C)O (stereo not given in full) [Peiminine] are within 0.2 log units of each other in “NHEJ repair efficiency (log10)” value: -0.00125 for the first, -0.0507 for the second.

O=C(O)[C@@H]1[C@H](C(=O)O)[C@H]2CC[C@@H]1O2 [Endothall Disodium Salt] and CN1[C@@H]2C[C@@H](OC(=O)[C@H](CO)c3ccccc3)C[C@H]1[C@@H]1O[C@@H]12 [Scopolamine Hydrobromide] are within 0.2 log units of each other in “NHEJ repair efficiency (log10)” value: 0.13 for the first, 0.039 for the second.

COC[C@@]12CC[C@H](OC)[C@]34C([C@H]([C@H](OC)[C@H]13)[C@]1(O)[C@H]3[C@@H](OC(=O)c5ccccc5)[C@](O)(C[C@H]34)[C@@H](OC)[C@@H]1O)N(C)C2 [Benzoylhypaconine] and CCN1C[C@]2(COC)[C@H](O)C[C@H](OC)[C@]34C1[C@H]([C@H](OC)[C@H]23)[C@@]1(OC(C)=O)C[C@H](OC)[C@@]2(O)C[C@@H]4[C@@H]1[C@H]2OC(=O)c1ccccc1 [Indaconitine] are within 0.2 log units of each other in “NHEJ repair efficiency (log10)” value: -0.013 for the first, 0.0186 for the second.

C[C@@]12C[C@@H](c3ccoc3)OC(=O)[C@@H]1CC[C@]1(C)[C@H]2[C@@H]2C=C[C@@]1(O)C(=O)O2 [Columbin] and C/C1=C\C2C(CCC3(CO3)C(O)C3C(O)C(C)CC3(O)C1=O)C2(C)C (stereo not given) [6,17-Epoxylathyrol] are within 0.2 log units of each other in “NHEJ repair efficiency (log10)” value: -0.00145 for the first, -0.129 for the second.

COC1=C[C@@H]2[C@@H]3Cc4ccc(OC)c(O)c4[C@]2(CCN3C)CC1=O [Sinomenine] and COc1cc2c3c(c1OC)-c1ccccc1C[C@H]3N(C)CC2 [Nuciferine] are within 0.2 log units of each other in “NHEJ repair efficiency (log10)” value: 0.154 for the first, 0.114 for the second.

N#CCc1ccc2c(c1)OCO2 [Homopiperonylonitrile] and CNCC(O)c1ccc(O)cc1 (stereo not given) [Synephrine] are within 0.2 log units of each other in “NHEJ repair efficiency (log10)” value: 0.103 for the first, 0.0915 for the second.

CC(=O)[C@]1(O)CC[C@@]2(O)[C@]1(C)[C@H](OC(=O)/C=C(\C)C(C)C)C[C@@H]1[C@@]3(C)CC[C@H](O)CC3=CC[C@]12O [Caudatin] and CCN1C[C@]2(COC)[C@H](O)C[C@H](OC)[C@]34C1[C@H]([C@H](OC)[C@H]23)[C@]1(O)[C@H]2[C@@H](O)[C@](O)(C[C@H]24)[C@@H](OC)[C@@H]1O [Aconine] are within 0.2 log units of each other in “NHEJ repair efficiency (log10)” value: -0.0815 for the first, -0.104 for the second.

C=C(C)C1CC=C(C=O)CC1 (stereo not given) [Perillaldehyde] and CCN1CC2(COC)CCC(O)C34C5CC6C(OC)CC(O)(C5C6O)C(C(OC)C23)C14 (stereo not given) [Bullatine B] are within 0.2 log units of each other in “NHEJ repair efficiency (log10)” value: 0.0128 for the first, -0.0469 for the second.

First: CCN1C[C@]2(COC)CC[C@H](OC)[C@]34C1[C@H](C[C@H]23)[C@@]1(O)C[C@H](OC)[C@H]2C[C@@H]4[C@@H]1[C@H]2O [Talatisamine]
Second: CCCC[N+]1(C)[C@@H]2C[C@@H](OC(=O)[C@H](CO)c3ccccc3)C[C@H]1[C@@H]1O[C@@H]12 (stereo not given in full) [Scopolamine Butylbromide]
The “NHEJ repair efficiency (log10)” value of the first is higher: 0.0604 for the first, -0.172 for the second.

C/C=C/C#CC#C/C=C/c1ccco1 [Atractylodin] and C=C[C@@H](O)C#CC#C[C@@H](O)/C=C\CCCCCCC [Falcarindiol] are within 0.2 log units of each other in “NHEJ repair efficiency (log10)” value: 0.014 for the first, -0.109 for the second.

CN[C@@H](C)[C@H](O)c1ccccc1 [Ephedrine hydrochloride] and C=CCSSCC=C [Garlicin] are within 0.2 log units of each other in “NHEJ repair efficiency (log10)” value: 0.0488 for the first, -0.0895 for the second.
